Among the data in PubChem BioAssay (NCATS) are Potency and outcome values, retold here.

Assay [1] can be described thus: qHTS of pediatric cancer cell lines to identify multiple opportunities for drug repurposing: Primary screen for SK-N-MC cells (AID 1347093). Also: potency is read from the fitted curve at half-maximal effect. An outline of the steps:
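Metabolically active cells were quantified by ATP-dependent luminescence (CellTiter-Glo, 15 min at room temperature) following 48 h treatment. Cells had been plated at 500-1,000 per well and settled for 5 h beforehand.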
On the technique in general: qHTS replaces the single test concentration by a dilution series.

Assay [2] in a line: qHTS of pediatric cancer cell lines to identify multiple opportunities for drug repurposing: Primary screen for BT-37 cells (AID 1347094). Also: series mostly up to about 57 µM. An outline of the steps:
(§1)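 Plated cells (500-1,000 per well, growth media) were allowed to settle for 5 hours, treated with compound dilutions for 48 hours, then lysed with CellTiter-Glo for 15 min at room temperature before luminescence reading.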

Assay [3] in a line: qHTS of pediatric cancer cell lines to identify multiple opportunities for drug repurposing: Primary screen for Saos-2 cells (AID 1347097). Also: nearly all actives have a fitted effect of over 40% in size. Also: potency is read from the fitted curve at half-maximal effect. In short, it runs like this: as §1
A short description of assay [4]: qHTS of pediatric cancer cell lines to identify multiple opportunities for drug repurposing: Primary screen for SK-N-SH cells (AID 1347098). Also: nearly all actives have a fitted effect of over 65% in size. Also: potency is read from the fitted curve at half-maximal effect. In short, it runs like this: (§2)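 Cells (500-1,000/well) rested 5 h, then received compounds for 48 h; metabolically active cells were measured by CellTiter-Glo luminescence. Final concentrations spanned up to 46 µM (MIPE, 11-point) or 0.59 nM-46 µM (NPC, 8-point) in primary screens, 11-point in follow-ups.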

Assay [5] is described as follows: qHTS of pediatric cancer cell lines to identify multiple opportunities for drug repurposing: Primary screen for NB1643 cells (AID 1347099). Also: nearly all actives have a fitted effect of over 50% in size. An outline of the steps:
as §1

Assay [6] in a line: qHTS of pediatric cancer cell lines to identify multiple opportunities for drug repurposing: Primary screen for LAN-5 cells (AID 1347100). Also: potency is read from the fitted curve at half-maximal effect. In short, it runs like this:
(§3)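 Viability after 48 h compound treatment at 37C, 500-1,000 cells/well, read as ATP luminescence with CellTiter-Glo. Primary screens used 11-point (MIPE, 0.78 nM-46 µM) or 8-point (NPC, 0.59 nM-46 µM) final concentrations; follow-up screens used 11-point dilutions.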

Assay [7] can be described thus: qHTS of pediatric cancer cell lines to identify multiple opportunities for drug repurposing: Primary screen for BT-12 cells (AID 1347101). Also: nearly all actives have a fitted effect of over 25% in size. An outline of the steps: as §2
Assay [8] in a line: qHTS of pediatric cancer cell lines to identify multiple opportunities for drug repurposing: Primary screen for Rh18 cells (AID 1347102). Also: nearly all actives have a fitted effect of over 65% in size. In short, it runs like this: as §3
Assay [9] in a line: qHTS of pediatric cancer cell lines to identify multiple opportunities for drug repurposing: Primary screen for RD cells (AID 1347104). Also: nearly all actives have a fitted effect of over 55% in size. Also: potency is read from the fitted curve at half-maximal effect. An outline of the steps:
as §1

Assay [10] can be described thus: qHTS of pediatric cancer cell lines to identify multiple opportunities for drug repurposing: Primary screen for MG 63 (6-TG R) cells (AID 1347105). Also: nearly all actives have a fitted effect of over 50% in size. Also: potency is read from the fitted curve at half-maximal effect. An outline of the steps: as §1
Assay [11] can be described thus: qHTS of pediatric cancer cell lines to identify multiple opportunities for drug repurposing: Primary screen for Rh30 cells (AID 1347107). Also: series mostly up to about 46 µM; nearly all actives have a fitted effect of over 75% in size. An outline of the steps: as §3
Assay [12] can be described thus: qHTS of pediatric cancer cell lines to identify multiple opportunities for drug repurposing: Primary screen for Rh41 cells (AID 1347108).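 Also: series mostly up to about 46 µM; luminescence drop marks cytotoxic hits; nearly all actives have a fitted effect of over 70% in size.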 An outline of the steps:
as §1

Assay [13] can be described thus: qHTS of pediatric cancer cell lines to identify multiple opportunities for drug repurposing: Primary screen for U-2 OS cells (AID 1347096). Also: nearly all actives have a fitted effect of over 50% in size. In short, it runs like this:
as §3

Assay [14] in a line: qHTS of pediatric cancer cell lines to identify multiple opportunities for drug repurposing: Primary screen for control Hh wild type fibroblast cells (AID 1347106).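 Also: series mostly up to about 46 µM; a drop in luminescence marks cytotoxicity and a rise apparent proliferation; nearly all actives have a fitted effect of over 55% in size.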 In short, it runs like this:
as §3

The nature of assay [15]: qHTS of pediatric cancer cell lines to identify multiple opportunities for drug repurposing: Primary screen for OHS-50 cells (AID 1347103). Also: nearly all actives have a fitted effect of over 40% in size. Also: potency is read from the fitted curve at half-maximal effect. An outline of the steps:
as §2

The nature of assay [16]: qHTS of pediatric cancer cell lines to identify multiple opportunities for drug repurposing: Primary screen for NB-EBc1 cells (AID 1347095). In short, it runs like this: as §1
Assay [17] in a line: qHTS of pediatric cancer cell lines to identify multiple opportunities for drug repurposing: Confirmatory screen for NB1643 cells (AID 1347109). Also: nearly all actives have a fitted effect of over 45% in size. An outline of the steps:
as §3

Assay [18] in a line: qHTS of pediatric cancer cell lines to identify multiple opportunities for drug repurposing: Confirmatory screen for A673 cells (AID 1347110).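 Also: cells exposed to compound for 48 h before the viability read; nearly all actives have a fitted effect of over 65% in size.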 In short, it runs like this: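 Cells plated at 500-1,000/well were treated five hours later with multi-point dilutions up to 46 µM final. After two days, CellTiter-Glo was added and luminescence read.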
Assay [19] can be described thus: qHTS of pediatric cancer cell lines to identify multiple opportunities for drug repurposing: Confirmatory screen for BT-12 cells (AID 1347112). Also: nearly all actives have a fitted effect of over 55% in size. In short, it runs like this:
as §3

Inconclusive results are not listed. Active and inactive are the calls of the source. Calls follow the shape of the dose curve; as a rule, active = well fitted curve in the direction sought with a large enough effect; inconclusive = small, poorly fitted or top-dose-only effect, or another doubt; inactive = no such curve, though single readings can be large; an effect the other way counts as inactive or inconclusive.

On to `CCc1c(C)[nH]c2c1C(=O)C(CN1CCOCC1)CC2` (stereo not drawn), for which the Potency result in assay [1], in assay [2], in assay [3], in assay [4], in assay [5] and in assay [6] was “inactive” throughout. For the same molecule, the Potency entry in assay [7], in assay [8], in [9], in [10], in assay [11] and in [12] was “inactive” each time.
For the molecule `CN(C)CC/C=C1\c2ccccc2COc2ccccc21`, the Potency result in assay [1], in assay [2], in assay [13], in assay [5], in assay [6] and in assay [10] was “inactive” throughout. Also, the molecule was classed as inactive in assay [14].
On to `COC(=O)C1=C(C)NC(C)=C(C(=O)OC(C)(C)CN(C)CCC(c2ccccc2)c2ccccc2)C1c1cccc([N+](=O)[O-])c1` (stereo not drawn), for which the Potency in [1] is 13.3 µM (active); in assay [6], 18.8 µM (active); in assay [15] it was 12.3 µM (active). Also, in assay [10], the Potency entry was “inactive”. Also, the call in [14] was inactive.
For `OCCN1CCN(CC/C=C2/c3ccccc3Sc3ccc(C(F)(F)F)cc32)CC1`, the Potency was 13.7 µM (active) in assay [4], 23.7 µM (active) in assay [6] and 26.6 µM (active) in assay [9]. Further, the molecule was classed as inactive in assay [14]. In addition, the Potency entry in [11] and in [12] was “inactive” throughout.
`CCOC(=O)C1=C(C)NC(C)=C(C(=O)OC)C1c1cccc(Cl)c1Cl` (stereo not drawn): the Potency result in [2], in assay [13], in assay [3], in assay [5], in [6] and in assay [8] was “inactive” in each case. The Potency result in [9], in assay [10], in assay [11] and in [12] was “inactive” each time. Besides, in assay [14], the outcome was inactive.
Consider `CCOC(=O)C1=C(C)NC(C)=C(C(=O)OC)C1c1cccc([N+](=O)[O-])c1` (stereo not drawn), for which the Potency result in assay [2], in assay [16], in assay [13], in assay [4], in assay [5] and in assay [6] was “inactive” in each case. Besides, the Potency entry in assay [7], in assay [8], in [9], in assay [11] and in assay [12] was “inactive” each time. Also, the outcome in [14] was inactive.
`O=C(CCCN1CCC(O)(c2cccc(C(F)(F)F)c2)CC1)c1ccc(F)cc1`: the Potency result in [2], in assay [16], in assay [13], in [4], in [5] and in assay [6] was “inactive” in each case. Moreover, the Potency entry in assay [10], in assay [11] and in assay [12] was “inactive” each time. The outcome in assay [14] was inactive.
Consider `Cc1nc2ccccn2c(=O)c1CCN1CCC(C(=O)c2ccc(F)cc2)CC1`, for which the Potency result in assay [2], in assay [16], in assay [4], in assay [5], in assay [6] and in assay [8] was “inactive” each time. The Potency result in [9], in assay [10] and in assay [12] was “inactive” in each case. In assay [14], the call was inactive.
Turning to `COCC(=O)O[C@]1(CCN(C)CCCc2nc3ccccc3[nH]2)CCc2cc(F)ccc2[C@@H]1C(C)C`, the Potency in assay [3] is 26.6 µM (active); in assay [4], 19.4 µM (active); in [15] it was 21.9 µM (active); in assay [9] it was 26.6 µM (active); in assay [10], 21.1 µM (active). Besides, in [5], the Potency result was “inactive”. The molecule was classed as inactive in [14].
As for `CC(=O)OC(C)C[N+](C)(C)C` (stereo not drawn), the Potency result in assay [2], in [16], in assay [13], in assay [3], in assay [4] and in assay [5] was “inactive” in each case. The Potency result in [6], in [7], in assay [8], in assay [9], in [11] and in assay [12] was “inactive” in each case. Besides, the molecule was called inactive in assay [14].
With `CCN(CC)CCCN(c1ccccc1)C1Cc2ccccc2C1`, the Potency result in assay [2], in assay [13], in assay [3], in assay [5], in assay [8] and in assay [10] was “inactive” throughout. Also, the Potency entry in assay [11] and in assay [12] was “inactive” each time. Moreover, the molecule was called inactive in assay [14].
For the molecule `C(=C\c1ccccc1)/CN1CCN(C(c2ccccc2)c2ccccc2)CC1`, the Potency result in assay [2], in assay [13], in assay [4], in [5], in [6] and in assay [7] was “inactive” in each case. The Potency result in assay [8], in [11] and in assay [12] was “inactive” each time.
Regarding `COC(=O)[C@@H](N)Cc1ccc(O)c(O)c1`, the Potency result in [2], in [16], in [13], in assay [4], in assay [5] and in assay [6] was “inactive” throughout. Besides, the Potency entry in [7], in assay [8], in [15], in assay [9], in assay [10] and in [12] was “inactive” each time. Moreover, the molecule was called inactive in [14].
`CN1C[C@H](C(=O)N[C@]2(C)O[C@@]3(O)[C@@H]4CCCN4C(=O)[C@H](Cc4ccccc4)N3C2=O)C[C@@H]2c3cccc4[nH]cc(c34)C[C@H]21`: the Potency result in assay [2], in assay [16], in assay [13], in assay [5], in assay [6] and in assay [9] was “inactive” throughout. Besides, the Potency entry in [10], in assay [11], in assay [12], in [17], in assay [18] and in assay [19] was “inactive” throughout. Further, the Potency in [4] was 30.7 µM (active). Besides, the molecule was classed as inactive in [14].
Take `CCC(=O)c1ccc2c(c1)N(CCCN(C)C)c1ccccc1S2`: the Potency result in assay [16], in [13], in assay [5], in [10] and in assay [11] was “inactive” each time. In addition, the Potency in [4] was 34.4 µM (active); in [15], 30.9 µM (active).
Consider `CNCCCN1c2ccccc2CCc2ccccc21`, for which the Potency result in assay [3], in [5], in [6], in [11] and in [12] was “inactive” in each case. In addition, the Potency was 30.7 µM (active) in assay [4] and 15.5 µM (active) in assay [15]. Also, the molecule was called inactive in [14].
